# Test results as given in article PMC10812921, “Transcriptional Coactivator BOB1 (OBF1, OCA-B) Modulates the Specificity of DNA Recognition by the POU-Domain Factors OCT1 and OCT2 in a Monomeric Configuration”.
# Assays:
# [1] = target: POU1 (OCT1 POU domain) (human, UniProt P14859 260-458); assay: EMSA-SELEX-seq; no BOB1; 20 mM Tris-HCl pH 7.6, 140 mM NaCl, 10% glycerol, 0.5 mM EDTA, 0.05% Triton X-100, 0.1 mg/mL BSA, 0.1 mg/mL poly(dI-dC), 5 mM DTT, room temperature, 20 min; high values mean tight binding; settings: protein: recombinant; dsDNA, one strand shown
# Chain of POU1 (OCT1 POU domain) (P14859 260-458): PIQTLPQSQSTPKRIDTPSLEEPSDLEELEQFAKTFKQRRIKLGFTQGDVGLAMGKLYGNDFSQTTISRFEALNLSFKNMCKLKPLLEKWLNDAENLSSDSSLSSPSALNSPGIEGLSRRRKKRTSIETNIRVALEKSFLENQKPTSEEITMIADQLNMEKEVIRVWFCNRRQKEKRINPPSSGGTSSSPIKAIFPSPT
# Method in brief: (§1)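 Binding preference is the percentage of sequenced 8-mers matching a motif pattern. Tagged POU-domain proteins expressed in E. coli BL21 were purified under denaturing conditions and renatured. For binding, 30 ng protein met 300 ng of a PCR-amplified double-stranded random 35-nt library, with or without 28 ng coactivator protein, in 20 μL Tris–HCl pH 7.6 binding buffer for 20 min at RT. Complex bands were cut from native 6% PAGE, eluted and PCR-amplified over four rounds, then Illumina-sequenced.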
# [2] = target: T1, POU2 (OCT2 POU domain) (human, UniProt P09086 175-386); assay: as above; settings: protein: recombinant; dsDNA, one strand shown
# T1 sequence: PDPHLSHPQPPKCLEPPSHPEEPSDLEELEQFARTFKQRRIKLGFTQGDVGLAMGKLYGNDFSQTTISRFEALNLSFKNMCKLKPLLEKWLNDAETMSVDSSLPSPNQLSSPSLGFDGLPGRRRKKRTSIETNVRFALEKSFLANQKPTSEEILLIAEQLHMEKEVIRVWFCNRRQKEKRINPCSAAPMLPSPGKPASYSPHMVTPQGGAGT
# Method in brief: as §1
# [3] = target: POU1 (OCT1 POU domain);BOB1 (OBF1, OCA-B) (human;human, UniProt P14859;Q16633 260-458;1-256, |); assay: EMSA-SELEX-seq; with BOB1 (ternary complex band); 20 mM Tris-HCl pH 7.6, 140 mM NaCl, 10% glycerol, 0.5 mM EDTA, 0.05% Triton X-100, 0.1 mg/mL BSA, 0.1 mg/mL poly(dI-dC), 5 mM DTT, room temperature, 20 min; high values mean tight binding; settings: protein: recombinant;recombinant; copies: 1;1; dsDNA, one strand shown
# Method in brief: as §1
# [4] = target: T2, POU2 (OCT2 POU domain);BOB1 (OBF1, OCA-B) (human;human, UniProt P09086;Q16633 175-386;1-256, |); assay: as above; settings: protein: recombinant;recombinant; copies: 1;1; dsDNA, one strand shown
# T2 sequence 1: T1 sequence
# T2 sequence 2: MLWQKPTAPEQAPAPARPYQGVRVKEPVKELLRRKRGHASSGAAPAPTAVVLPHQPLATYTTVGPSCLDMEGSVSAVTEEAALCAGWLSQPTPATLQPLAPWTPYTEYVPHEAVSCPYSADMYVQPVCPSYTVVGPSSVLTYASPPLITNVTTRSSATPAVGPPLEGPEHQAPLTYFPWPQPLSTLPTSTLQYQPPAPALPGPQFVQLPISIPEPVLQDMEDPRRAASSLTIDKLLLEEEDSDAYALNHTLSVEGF
# Method in brief: as §1
Sequence,binding signal [1],binding signal [2],binding signal [3],binding signal [4]
ACGTGAAC,0.0153 % of ANNNNAAN 8-mers,0.0247 % of ANNNNAAN 8-mers,0.0215 % of ANNNNAAN 8-mers,0.0206 % of ANNNNAAN 8-mers
ATTGGAAT,0.141 % of ANNNNAAN 8-mers,0.18 % of ANNNNAAN 8-mers,0.0968 % of ANNNNAAN 8-mers,0.0966 % of ANNNNAAN 8-mers
AATAAAAC,0.0751 % of ANNNNAAN 8-mers,0.0967 % of ANNNNAAN 8-mers,0.0757 % of ANNNNAAN 8-mers,0.0726 % of ANNNNAAN 8-mers
AGCCGAAG,0.0168 % of ANNNNAAN 8-mers,0.0201 % of ANNNNAAN 8-mers,0.0195 % of ANNNNAAN 8-mers,0.0182 % of ANNNNAAN 8-mers
ACAGTAAA,0.0481 % of ANNNNAAN 8-mers,0.0414 % of ANNNNAAN 8-mers,0.0531 % of ANNNNAAN 8-mers,0.0338 % of ANNNNAAN 8-mers
AGTATAAA,0.0744 % of ANNNNAAN 8-mers,0.08 % of ANNNNAAN 8-mers,0.0585 % of ANNNNAAN 8-mers,0.0479 % of ANNNNAAN 8-mers
AACAAAAA,0.0831 % of ANNNNAAN 8-mers,0.0662 % of ANNNNAAN 8-mers,0.121 % of ANNNNAAN 8-mers,0.0726 % of ANNNNAAN 8-mers
AAACTAAT,0.104 % of ANNNNAAN 8-mers,0.129 % of ANNNNAAN 8-mers,0.0808 % of ANNNNAAN 8-mers,0.0925 % of ANNNNAAN 8-mers
ACAGAAAA,0.0389 % of ANNNNAAN 8-mers,0.0472 % of ANNNNAAN 8-mers,0.0472 % of ANNNNAAN 8-mers,0.0322 % of ANNNNAAN 8-mers
AAGGAAAC,0.0385 % of ANNNNAAN 8-mers,0.0403 % of ANNNNAAN 8-mers,0.0511 % of ANNNNAAN 8-mers,0.038 % of ANNNNAAN 8-mers
AAGGCAAG,0.0328 % of ANNNNAAN 8-mers,0.038 % of ANNNNAAN 8-mers,0.0328 % of ANNNNAAN 8-mers,0.0256 % of ANNNNAAN 8-mers
AGACGAAT,0.0461 % of ANNNNAAN 8-mers,0.0581 % of ANNNNAAN 8-mers,0.0418 % of ANNNNAAN 8-mers,0.0479 % of ANNNNAAN 8-mers
ACCCGAAT,0.0233 % of ANNNNAAN 8-mers,0.0386 % of ANNNNAAN 8-mers,0.0219 % of ANNNNAAN 8-mers,0.0248 % of ANNNNAAN 8-mers
AATTTAAC,0.17 % of ANNNNAAN 8-mers,0.147 % of ANNNNAAN 8-mers,0.117 % of ANNNNAAN 8-mers,0.0982 % of ANNNNAAN 8-mers
ATGCAAAA,1.5 % of ANNNNAAN 8-mers,1.17 % of ANNNNAAN 8-mers,3.15 % of ANNNNAAN 8-mers,3.29 % of ANNNNAAN 8-mers
